# Screening data as filed in PubChem.
# a7 integrin act = activators of alpha7 integrin expression for muscular dystrophy; alpha7betagal myoblasts, beta-gal FDG fluorescence, 48 h; Potency, µM (top dose mostly 38.3 µM), inactives show at the highest dose activation, usual class: activators; actives 0.064% (n = 350,000); AID 624291; active means well fitted activation curve with a large enough effect; inconclusive means small, poorly fitted or top-dose-only effect; inactive means no such curve, though single readings can be large or run the other way;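 further: potency means the concentration at half of the fitted maximal effect; 100% = response of the positive control SU9516; nearly all actives have a fitted effect of over 60% in size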
#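 Alpha7betagal+/- myoblasts (passage 13) were plated 16-24 hr, then exposed to compounds (1:260 dilution of DMSO stock) for 48 hours at 37C. After MPER lysis, β-galactosidase reporter activity was read as FDG fluorescence (ex 480/em 540) after 30 minutes.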
# D3 antag = D3 dopamine receptor (human) antagonism | D3R cells, DiscoveRx beta-arrestin luminescence, antagonist mode; active compounds read low | actives 2.5% (n = 360,000) | P35462 | max response, negative = inhibition, %; in the data active means max response below about -50%; inconclusive means no clear call, values can overlap the other calls; further: on the % scale 0 is the no-effect control and ±100 the full control effect
# Target sequence (P35462 whole entry, looked up): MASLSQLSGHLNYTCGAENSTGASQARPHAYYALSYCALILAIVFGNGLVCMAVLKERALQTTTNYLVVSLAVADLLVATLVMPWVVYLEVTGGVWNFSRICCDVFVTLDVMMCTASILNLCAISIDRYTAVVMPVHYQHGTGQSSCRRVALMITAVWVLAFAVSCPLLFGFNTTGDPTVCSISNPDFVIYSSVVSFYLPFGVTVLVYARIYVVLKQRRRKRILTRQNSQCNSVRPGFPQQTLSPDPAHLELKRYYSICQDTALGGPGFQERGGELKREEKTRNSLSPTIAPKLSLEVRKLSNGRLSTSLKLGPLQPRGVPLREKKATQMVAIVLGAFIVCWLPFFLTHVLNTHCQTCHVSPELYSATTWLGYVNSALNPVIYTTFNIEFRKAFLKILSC
#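 Cells plated overnight at 1500 cells/well, then exposed to library compounds with dopamine controls for 90 minutes at 37 degrees C. DiscoveRx reagent added for 30–60 minutes at room temperature; luminescence read, quantitative HTS format.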
# DRD3 agonist = activates the human D3 dopamine receptor; P35462; D3R DiscoveRx beta-arrestin cells, luminescence, 90 min; max activation, %; actives 0.58% (n = 410,000); AID 652048; in the data active means max activation above about 30%; further: 0% is about no effect
#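 Agonist-mode cell screen: cells plated at 1500/well and incubated overnight at 37 °C, then exposed to library compounds for 90 min at 37 °C. Detection reagent was added for 30–60 min at room temperature, and luminescence was read.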
# * marks the source's active call; other numbers are inactive results; ? = inconclusive; nt = not tested or not shown; ! = a repeat was not active; [ ] = dose if it differs, or a comment. The list is not random: actives were taken first. Their share in the collection is about 2.9%.
SMILES,a7 integrin act,D3 antag,DRD3 agonist
COc1ccc(OCCCC(=O)NNC(=O)CCN2CCN(c3ccccc3)CC2)cc1,-6.2%,?,-20.3
Cn1cnnc1SCC(=O)Nc1ccc(Cl)c(S(=O)(=O)N2CCOCC2)c1,-11.3%,17.0,-1.7
Cc1ccc(-c2nnn(CC(=O)N(c3ccccc3F)C(C(=O)NC3CCCC3)c3ccncc3)n2)o1 (stereo unspecified),2.3%,?,-13.1
COc1cc(CN2CCc3ccccc3C2)cc([N+](=O)[O-])c1O,4.0%,?,-18.8
CCC(CC)C(=O)N(C)c1c(C)nc2c(OCCC3CCCCC3)cccn12,nt,-50.3*,-15.1
O=C(c1ccco1)N1CCN(C(=O)c2ccco2)CC1,nt,-28.0,-5.0
O=C(NC1CCN(Cc2ccccc2)CC1)c1cc(S(=O)(=O)Nc2ccc(F)cc2)ccc1Cl,13.2%,4.9,-12.1
COc1ccc(S(N)(=O)=O)cc1C(=O)NCC(C)(C)N1CCOCC1,-39.0%,-19.7,-6.5
Cc1ccc(SCc2cn3c(C)csc3n2)cc1,15.9%,-52.9*,-23.9
O=C1CSC(c2ccc(F)cc2)N1c1ccccc1F (stereo unspecified),?,-1.4,-5.7
Cc1cc(C)nc(SCCCNCc2ccccc2)n1,-25.1%,-67.3*,-26.3
CN(C(=O)COC(=O)c1cc(S(=O)(=O)N2CCCCC2)ccc1Cl)c1ccccc1,?,-1.4,1.1
O=C1c2ccccc2C(=O)C1c1ccc(Br)cc1,18.4%,-4.2,87.8*!
OCC1(Cc2cccc(C(F)(F)F)c2)CCN(Cc2cc3ccccc3o2)CC1,-2.3%,-28.4,28.1
CCOC(=O)c1nc(Nc2ccccc2OC)c2ccccc2n1,nt,nt,-2.4
Cc1ccc(CN2CCC(C(=O)NCCC(C)C)CC2)o1,-18.5%,-64.3*,-5.6
CC(=O)N(CCCN(C)C)Cc1ccccn1,7.4%,0.0,44.2*
CN(C)c1ccc(C(CNC(=O)c2ccccc2F)N2CCc3ccccc32)cc1 (stereo unspecified),nt,nt,-1.0
O=C(NC(=S)NC1CCCC1)c1ccccc1,?,-10.4,4.1
COC(=O)c1cc(Cl)c(NC(=O)c2ccc(C(C)(C)C)cc2)cc1OC,-16.6%[7.66 µM],28.9,70.4*
Cc1oc2c(C)c3oc(=O)c(CCC(=O)N4C[C@H]5C[C@@H](C4)c4cccc(=O)n4C5)c(C)c3cc2c1C,9.8%,7.7,-4.1
CCN1CCN(C(c2cccs2)C(C)NS(=O)(=O)c2ccc(C)cc2)CC1 (stereo unspecified),11.7%,8.7,2.5
Cc1ccc([N+](=O)[O-])cc1NC(=O)CN(C(=O)c1ccccc1Cl)C1CCCCC1,16.5%,9.9,-9.6
CCc1nnc(NS(=O)(=O)c2ccc(NC(=S)NC(=O)/C=C/c3ccc(C(C)C)cc3)cc2)s1,14.7%,-128.9*,-6.2
O=C(/C=C/c1ccc(Br)cc1)N1CCN(Cc2ccccc2)CC1,22.0%,7.1,-7.1
SMILES,a7 integrin act,D3 antag,DRD3 agonist
CC(C)CC(=O)Nc1nnc(SCC(=O)NC2CCCC2)s1,-1.7%,38.6,2.8
O=C(CSc1nnc(COc2ccc(Cl)cc2)o1)Nc1ccccc1,nt,nt,0.2
CCCC(c1nnnn1C1CCCCC1)N1CCN(c2ncccn2)CC1 (stereo unspecified),-5.0%,?,-2.9
COCCCNCCCCOc1ccccc1-c1ccccc1,-49.6%,-77.6*,-11.9
COC(=O)c1ccc(C(=O)OC)c(NC(=O)COC(=O)CCOc2ccc(C)cc2)c1,7.5%,-62.3*,2.2
Cc1ccc(Nc2c([N+](=O)[O-])c(=O)oc3ccccc23)cc1,?,-8.3,-6.2
O=c1[nH]c(=S)[nH]c2c1C(c1ccc(Cl)c(Cl)c1)OC(CCc1ccccc1)C2 (stereo unspecified),nt,0.0,2.6
O=S(=O)(Nc1ccc(-n2cccc2)cc1)c1ccc(Cl)cc1Cl,-11.1%,-52.6*,-1.4
COc1ccc(CC(=O)NCC2CCCN(Cc3ccc(OC)cc3F)C2)cc1 (stereo unspecified),-8.9%,0.5,-15.6
COc1cnc(-c2ccccn2)nc1Sc1ccccc1Cl,-10.3%[7.66 µM],-68.1*,-7.7
Cc1oc(-c2ccccc2)cc1C(=O)NC1CCN(Cc2ccccc2)CC1,?,-81.9*,-45.9
COC(=O)c1ccc2c(=O)[nH]c(CSc3nc(C)cs3)nc2c1,-26.3%,-21.9,-2.4
Cc1cc2oc(=O)cc(CN3CCC(C)CC3)c2cc1C,?,-71.5*,-12.2
CN(CC/C=C1/c2ccccc2CSc2ccccc21)CCCO,-27.6%,?,-16.6
CCSc1nc(=S)cc(C)[nH]1,3.9%,6.8,1.7
CC(C)CNC(=S)NNC(=O)c1csc2ccccc12,2.8%,-66.1*,-26.9
O=C(NCCc1ccccc1)C1CCCN(S(=O)(=O)c2cnc[nH]2)C1 (stereo unspecified),-4.8%,-23.2,-1.4
CC(=NNC(=S)N1CCCCCC1)c1cccc2cccnc12,-35.7%,-70.5*,-13.0
Cc1cccc(-c2nnc(SCC(=O)Nc3cc(C)on3)n2C)c1,-11.5%,-6.1,-2.7
Cc1ccc(NC2=C(NC(=O)c3ccccc3)C(=O)c3ccccc3C2=O)cc1Cl,-37.5%,8.9,7.3
O=C(CN1CCCN(Cc2ccc(Cl)cc2)S1(=O)=O)Nc1ccccc1F,nt,nt,4.0
CCCN1CCN(C(=O)c2ccc3[nH]c(C)c(C)c3c2)CC1,3.3%,-87.2*,-10.1
O=C(CSc1ccccn1)Nc1ccc(NC(=O)CSc2ccccn2)cc1,13.7%,5.4,4.8
O=C(c1ccc(S(=O)(=O)N2CCOCC2)cc1)N1CCN(c2ccc(F)cc2)CC1,7.1%,33.3,-1.7
CCOc1cc(C(=O)Nc2nnc(S(=O)(=O)N3CCOCC3)s2)cc(OCC)c1OCC,19.7%,-1.3,1.1
SMILES,a7 integrin act,D3 antag,DRD3 agonist
C[C@@H]1CN([C@H](C)CO)C(=O)c2cc(C#CC3CCCCC3)cnc2O[C@H]1CN(C)Cc1cccnc1,4.8%,21.9,2.5
COc1ccccc1NC1=Nc2cccc3cccc1c23,41.0%,-20.0,-15.7
NC(=O)C(c1ncc(C(F)(F)F)cc1Cl)c1c(Cl)cccc1Cl (stereo unspecified),-1.4%,-16.9,-3.3
O=[N+]([O-])c1ccccc1CN1CCN(Cc2c[nH]c3ccccc23)CC1,-26.5%,?,-11.5
COc1ccc(CCNc2ccc(C(CC(N)=O)NC(=O)c3ccc(Br)cc3)cc2[N+](=O)[O-])cc1 (stereo unspecified),-14.2%,-67.9*,-24.1
COc1ccc(/C=C2\CCC(C3CCCC3)C2=O)cc1 (stereo unspecified),1.5%,16.3,0.2
Cc1ccc(C)c(S(=O)(=O)Nc2ccc(O)c3ccccc23)c1,-42.5%,?,-11.2
Cc1cc(C(=O)Nc2ccc(F)cc2C)cs1,17.3%,20.6,-6.5
O=C(NC1CCN(Cc2ccccc2)CC1)c1ccc(Cn2c(=O)c3ccccc3n(Cc3ccccc3)c2=O)cc1,nt,nt,-16.5
CCNC(=O)CSc1nnc(-c2cccc(S(=O)(=O)N3CCOCC3)c2)o1,34.8%,-14.7,-1.9
CC1=Nc2ccccc2/C1=C/c1sc(=N)n(-c2nccs2)c1O,-58.7%,-96.1*,-9.3
